Compounds without any hit were thinned out: in the full panel of roughly 83,000, 20% have a hit.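 In brief: 96-well plates, 48 h treatment, single concentration, percent growth endpoint.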 A number with no mark means an inactive call. Activity calls are given as the source filed them.
tested on: RPMI-8226 leukemia; experiment: NCI-60 one-dose screen, 48 h (100 = growth as untreated, 0 = no growth, -100 = all killed); conditions: 10 µM unless noted
Protocol: Growth inhibition of the RPMI-8226 human tumor cell line is measured as a screen for anti-cancer activity. Cells are grown in 96 well plates and exposed to the test compound for 48 hours. Compounds are tested at a single concentration, which is 10^-5 M for most compounds. The reported endpoint is percent growth (GI% or GIPRCNT), where numbers from 0 - 100% represent growth inhibition, and numbers from -100% - 0 represent cell death. For example, a value of 40 represents 60% growth inhibition. A value of 0 means no net growth occurred over the course of the experiment. A value of -40 indicates 40% of cells at the beginning of the experiment died by the end of the experiment. A value of -100 means all cells are dead at the end of the experiment.
NCI-60 Human Tumor Cell Lines Screen was performed using the standard one-dose NCI protocol, which is described in more detail at https://dtp.cancer.gov/discovery_development/nci-60/default.htm.
Compounds with GIPRCNT values below 10 were considered active. Activity score was based on GIPRCNT using the following formula: […]
Score is 0 for GIPRCNT values of 100 or above, 50 for GIPRCNT values of 0, and 100 for GIPRCNT values of -100.

Structure (SMILES)	growth
COc1cc(Cl)cc(-c2nn(C(=O)NS(=O)(=O)c3ccccc3)cc2-c2ccncc2)c1	91.7%
CC1(C)[C@@H](NOCCCN)CC[C@]2(C)[C@H]3C(=O)C=C4[C@@H]5C[C@](C)(C(=O)O)CC[C@]5(C)CC[C@@]4(C)[C@]3(C)CC[C@@H]12	-5.46% [100 µM] (active)
O=C(COc1cccc(/C=C2\Oc3ccccc3C2=O)c1)c1ccc([N+](=O)[O-])cc1	75.5%
COc1ccc(-c2nc3ccccn3c2/C=C/C(=O)c2cc(OC)c(OC)c(OC)c2)cc1OC	-26% (active)
O=C(Nc1cccc2cccnc12)c1cc(C(=O)c2ccc(Cl)cc2)n2ccc(-c3ccncc3)cc12	103%
CCCC(NC(=O)OCc1ccccc1)C(=O)O (stereo not given)	68.7%
CCC(C)[C@H](NC(=O)NC(=O)NC(=O)CI)C(=O)OC (stereo not given in full)	61.9%
NC(=O)CC1C=CCC1 (stereo not given)	96.5%
CC(=O)Nc1ccc(C=Nc2ccc3ccccc3c2)cc1	101%
Cc1cc(SC#N)ncn1	101%
CCCc1cc2cc(-n3nc(C)c4c3CC(C)(C)CC4=O)cc(NC3CCSCC3)c2c(=O)[nH]1	49.9%
CCN=Cc1c(O)c(O)c(C(C)C)c2cc(C)c(-c3c(C)cc4c(C(C)C)c(O)c(O)c(C=NCC)c4c3O)c(O)c12	34.8%
Oc1ccc(N=Nc2nccs2)c(O)c1	20.1%
CCOc1ccccc1/C=N\Nc1ccc(S(=O)(=O)c2ccc(N/N=C/c3ccccc3OCC)cc2)cc1	81.3%
O=C(N/N=C1\c2ccccc2-c2cccc(C(=O)O)c21)c1ccc(O)cc1	94.2%
C#CCNC(=O)CC[C@@H](C)[C@H]1CC[C@H]2[C@@H]3CC[C@@H]4CC(=O)CC[C@]4(C)[C@H]3CC[C@]12C	-32.9% [100 µM] (active)
Oc1cc(Nc2ccnc3cc(Cl)ccc23)c2ncccc2c1	53.5%
O=C1/C(=C/c2ccc(OCc3ccccc3)cc2)Oc2cc(OCCN3CCCCC3)ccc21	54%
C=CCCCCOc1ccccc1-c1cnc(OCCCCC=C)n1C	80.8%
COc1ccc(-c2cc(-c3ccc(Cl)cc3)nc(SCCCCCCC(=O)NO)n2)cc1	26.5%

Structure (SMILES)	growth
CC(=O)OC[C@]12CC[C@@H]([C@@H](C)C(N)=O)[C@@H]1[C@H]1CC[C@@H]3[C@@]4(C)CC[C@H](OC(C)=O)C(C)(C)[C@@H]4CC[C@@]3(C)[C@]1(C)CC2	-18.3% [100 µM] (active)
CCCN1CC(c2ccc(OC)c(OC)c2)=C(c2cn(C(=O)OCC)c3ccccc23)C1=O	63.8%
O=C1Nc2ccccc2/C1=C/C(=O)c1ccc(N2CCCC2)cc1	15.8%
COc1ccc(C(=O)c2nccc3cc(OC)c(OC)cc23)cc1OC	133%
COc1cc2c(c(Br)c1N)-c1cc(Br)c(N)cc1C2=O	85.9%
Cn1cc(-c2noc(-c3cn(C)c4ncc(Br)cc34)n2)c2cc(Cl)ccc21	87.6%
O=C1CC(c2ccccc2)Cc2nc3ccc(Cl)cc3cc21 (stereo not given)	29.7%
Cc1ccc(S(=O)(=O)Oc2ccc([N+](=O)[O-])cc2[N+](=O)[O-])cc1	53.2%
O=[N+]([O-])c1cc([N+](=O)[O-])c(C(F)(F)F)cc1NN=C(c1ccc(O)cc1)c1ccc(O)cc1	76.4%
CC(C)C1=NOC(=O)C1=Cc1cn(-c2ccccc2)nc1-c1ccccc1	-16.2% (active)
C[C@]12CCc3nc(Nc4ccccc4)sc3C1=CC[C@@H]1[C@@H]2CC[C@]2(C)/C(=N/NC(N)=S)CC[C@@H]12	-1.05% (active)
CCn1cc(-c2[nH]c(=S)ncc2-c2ccc(Cl)cc2)c(-c2ccc(Br)cc2)n1	77.6%
CCOC(=O)C(C(C)=O)c1nc2sc3cc(Cl)c(Cl)cc3n2c(=O)c1C#N (stereo not given)	98.6%
COc1cc(-c2nc(SCCC(C)C)nc(Nc3ccc(S(N)(=O)=O)cc3)c2C#N)cc(OC)c1OC	-0.242% (active)
Nc1nc(Nc2ccccc2)c2ncn(Cc3cc4c(cc3Br)OCO4)c2n1	9.96% (active)
CC(C)(C)c1cc(C(=O)Nc2cc3ccccc3cc2C(=O)NCCN)cc(C(C)(C)C)c1	-47.8% (active)
COc1cccc(-c2[nH]c(=S)ncc2C(=O)c2ccccc2)c1	113%
CC(=O)CC(=O)SC1=NCCS1	98.1%
C=C(C)[C@@H]1CC[C@]2(C)[C@H](CC[C@@H]3[C@@H]([C@@](C)(O)CCC=C(C)C)CC[C@]32C)[C@@]1(C)CCC(=O)N1CCN(C)CC1	-38.4% [100 µM] (active)
CC(C)=CCC[C@](C)(O)[C@H]1CC[C@]2(C)[C@@H]1CC[C@@H]1[C@@]3(C)CC[C@H](OC(=O)CCC(=O)O)C(C)(C)[C@@H]3CC[C@]12C	9.12% [100 µM] (active)
